In PubChem BioAssay AID492993 (Johns Hopkins Ion Channel Center, 2010) one finds inhibition data, which are given here for five compounds.

Each structure is given as a SMILES string. Hit rate of the full screen: of about 4,900 compounds, about 200 (4.1%) were called active.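 Rule for the calls: active = thallium signal drop more than 5 SD beyond the mean of the no-compound control wells, seen in both duplicate plates; inactive = the rest.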 Only a selection was taken, and actives are over-represented in it overall.

For this assay, the target named is Inward rectifier potassium channel 2 (Mus musculus) (UniProt P35561). The experiment in a line: mouse Kir2.1 channel inhibition, confirmation, selectivity assay for KCNK9 modulator project, cell-based, HEK293, thallium flux (AID 492993).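 For inhibition: signal is fluorescence rise after thallium addition divided by baseline fluorescence; plate controls were assay buffer only for no effect and full block by chlorpromazine control for full effect.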 The conditions noted are these: Kir2.1 cells, FluxOR thallium flux fluorescence, at 10 µM; active compounds read high.
Inward rectifier potassium channel 2 (Mus musculus), sequence (P35561 whole entry, looked up): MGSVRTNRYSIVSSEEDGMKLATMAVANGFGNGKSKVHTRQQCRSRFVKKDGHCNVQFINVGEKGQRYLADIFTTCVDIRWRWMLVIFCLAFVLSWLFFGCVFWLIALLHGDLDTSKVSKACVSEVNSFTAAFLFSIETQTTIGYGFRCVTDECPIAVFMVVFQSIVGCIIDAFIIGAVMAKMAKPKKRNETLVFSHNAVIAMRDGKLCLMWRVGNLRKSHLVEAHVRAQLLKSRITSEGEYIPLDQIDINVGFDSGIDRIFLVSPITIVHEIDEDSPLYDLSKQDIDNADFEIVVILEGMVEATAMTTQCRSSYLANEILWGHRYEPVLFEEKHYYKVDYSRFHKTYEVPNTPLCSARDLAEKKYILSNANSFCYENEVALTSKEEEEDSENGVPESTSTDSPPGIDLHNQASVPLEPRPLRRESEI
One may read the inhibition as how much of the control response was suppressed. As for `CCCCCCCCCCCCn1ccc(=N)cc1`, the inhibition was 75% (active). With `CC(C)(C)c1ccc(OC(=O)N2CCCCC2)cc1` the entry was “inactive”; with `CCOC(=O)C1SC2(C(F)(F)C(F)F)CC1(O)c1c(c(OC)c3occc3c1OC)O2` (stereo not given), “inactive”. For the compound `CCCCCCN=C(CC)c1c(O)n(CCCC)c(=O)[nH]c1=O`, the inhibition result was “inactive”. The entry for `CC(C)(C)c1ccc(CN2C(=O)CN=C(c3ccccc3)c3ccccc32)cc1` is “inactive”.
